# Source: publication PMC4336329 (PLoS ONE, 2015)
# In all, about 310,000 compounds went through this assay and about 14,000 (4.5%) showed an effect of 50% or more. The effect is printed as a negative number. This excerpt belongs to a sample that is enriched for strong results.
# Molecular target: human ether-à-go-go-related gene (hERG) potassium channel (human, UniProt Q12809)
# Assay: primary screen, population patch clamp on CHO cells stably expressing hERG; higher = less effect of the substance
# 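Further: peak tail current of the secondary pulse compared with the same well before compound.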
# Chain of human ether-à-go-go-related gene (hERG) potassium channel (Q12809 whole entry, looked up): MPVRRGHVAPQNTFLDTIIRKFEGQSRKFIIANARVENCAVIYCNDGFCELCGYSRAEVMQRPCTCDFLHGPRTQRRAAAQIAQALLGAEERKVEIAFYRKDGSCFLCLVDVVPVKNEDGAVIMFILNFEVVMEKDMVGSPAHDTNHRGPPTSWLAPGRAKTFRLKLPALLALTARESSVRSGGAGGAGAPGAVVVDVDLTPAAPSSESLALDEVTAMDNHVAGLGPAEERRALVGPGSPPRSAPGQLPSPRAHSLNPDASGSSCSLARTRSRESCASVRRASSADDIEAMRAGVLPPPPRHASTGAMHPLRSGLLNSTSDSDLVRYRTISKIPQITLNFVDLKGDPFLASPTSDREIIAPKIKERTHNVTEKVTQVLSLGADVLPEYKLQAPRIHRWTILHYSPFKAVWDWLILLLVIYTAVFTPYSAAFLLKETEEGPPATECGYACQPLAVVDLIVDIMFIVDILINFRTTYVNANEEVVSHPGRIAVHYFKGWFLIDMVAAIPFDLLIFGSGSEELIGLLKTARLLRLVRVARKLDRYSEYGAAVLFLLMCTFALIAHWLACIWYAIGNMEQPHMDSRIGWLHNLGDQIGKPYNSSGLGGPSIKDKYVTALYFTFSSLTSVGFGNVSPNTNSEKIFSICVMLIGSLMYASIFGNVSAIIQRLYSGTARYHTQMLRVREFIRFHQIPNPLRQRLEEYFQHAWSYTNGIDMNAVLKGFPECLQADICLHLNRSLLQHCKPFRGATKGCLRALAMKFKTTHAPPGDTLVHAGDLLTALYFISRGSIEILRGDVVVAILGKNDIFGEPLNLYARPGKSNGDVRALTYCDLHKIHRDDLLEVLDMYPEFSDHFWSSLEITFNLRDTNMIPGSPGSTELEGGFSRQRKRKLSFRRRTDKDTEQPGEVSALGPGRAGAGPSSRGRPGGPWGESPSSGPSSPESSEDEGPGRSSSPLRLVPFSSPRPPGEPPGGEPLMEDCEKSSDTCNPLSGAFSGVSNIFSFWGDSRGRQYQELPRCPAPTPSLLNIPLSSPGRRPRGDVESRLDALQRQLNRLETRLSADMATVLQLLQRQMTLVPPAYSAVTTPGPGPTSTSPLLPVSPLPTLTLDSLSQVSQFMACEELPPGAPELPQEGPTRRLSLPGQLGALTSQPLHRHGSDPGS
row,Structure (SMILES),"hERG current change (%, negative = inhibition) at 10uM [%]"
1,COc1cccc(OC)c1C(=O)N1CCN(c2ccccn2)CC1,11
2,CC1CCN(C(=O)C2CCN(CC(C)c3ccccc3)CC2)CC1.O=C(O)C(=O)O (stereo not drawn),-13.5
3,COc1cc(OC)cc(C(=O)NNC(=O)c2cc(S(=O)(=O)N3CCOCC3)ccc2F)c1,-1.89
4,CCn1c(SC)nnc1-c1nn(-c2ccccc2)ccc1=O,11.3
5,CCOc1ccccc1NC(=O)COc1cccc(-n2cnnn2)c1,-27.2
6,O=C(NCCc1cn2ccccc2n1)c1cc(COc2c(F)cccc2F)on1,-64.9
7,Cc1ccc(S(=O)(=O)c2nnn3c2nc(N2CCOCC2)c2ccccc23)c(C)c1,-31.3
8,Cc1nc2ccccc2c(=O)n1/N=C/c1ccccn1,-3.77
9,CC(C)(C)NC(=O)CN1CCC(NC(=O)C23CC4CC(CC(C4)C2)C3)CC1,28.1
10,Cc1cc(CC(C)C)n(-c2nc3ccccc3c(=O)n2OCc2ccccc2)n1,-7.08
11,CC(C)(C)NC(=O)CN(c1cccc([N+](=O)[O-])c1)S(=O)(=O)c1ccccc1,-11.5
12,C/C(=C1\SC(N2CCOCC2)=NC1=O)c1ccc(C)cc1,-10.8
13,Cc1ccc(S(=O)(=O)N2CCCCC2)cc1C(=O)c1nccn1C,-2.56
14,COc1ccc(N(CC(=O)N2CCN(C)CC2)S(=O)(=O)c2cc(C)ccc2OC)cc1Cl,-60.3
15,CCNC(=O)C(=O)N1CCC2(CC1)OCCN2S(=O)(=O)c1ccc(C)cc1,2.81
16,Cc1nn(Cc2ccccc2)c(C)c1C(=O)O,-19.1
17,C=CCn1c(=O)/c(=C/c2ccc(Cl)cc2)s/c1=C(/C#N)c1nnc2n1CCCCC2,-43
18,Cc1ccc(OCC(=O)NC2CCCC2)c(C)c1,2.93
19,Cc1cc(C)cc(N(CC(=O)N2CCOCC2)S(=O)(=O)c2ccccc2)c1,-56.1
20,Nc1nc(CN2CCN(c3ccccc3F)CC2)nc(Nc2ccc3c(c2)OCCO3)n1,-74.4
21,Cc1ccc2c(c1)N(C(=O)CCC(=O)N1CCN(c3ccccc3)CC1)CCO2,-43.8
22,CSc1cccc(CN2CCC(Oc3ccc(C(=O)N4CCCCC4)cc3)CC2)c1,-25.2
23,CN(C)C(=S)NC(=NCc1ccc([N+](=O)[O-])cc1)c1ccccc1,-90.7
24,CC(C)Oc1cccc(C(=O)Nc2ccc(NC(=O)c3ccco3)cc2)c1,6.06

row,Structure (SMILES),"hERG current change (%, negative = inhibition) at 10uM [%]"
1,C=CCn1c(SCC(=O)NC2CCCC2)nc2c([nH]c3ccccc32)c1=O,-40.8
2,Cc1cc(C)n2cc(CSc3ccc(Br)cc3)nc2n1,-63.8
3,C/C=C(\C)CN1CCN(c2cc(C)ccc2C)CC1,6.08
4,COc1cccc(C(=O)Nc2ccc(-n3nncc3C(C)(C)C)cc2)c1,-60.5
5,O=C(c1ccccc1)N1CCN(C(=O)c2cc3nc(-c4ccccc4)cc(C(F)(F)F)n3n2)CC1,-51.1
6,Cc1ccc(Cn2nnnc2CN2CCC(n3nnc4cc(C)ccc43)CC2)cc1,-65.2
7,COc1ccccc1-c1ccc(SCc2cccc(C)c2)nn1,-26.6
8,COc1ccc(CNC(=S)Nc2ccc3nc(N4CCOCC4)cc(C)c3c2)cc1,-24
9,CCOC(=O)c1c(NC(=O)C2=C(C)NC(=S)NC2c2ccc(CC)cc2)sc(C)c1C (stereo not drawn),7.47
10,CC1CCCN(CCCOc2ccc(Br)cc2Cl)C1.O=C(O)C(=O)O (stereo not drawn),-78.4
11,CNCCc1c[nH]c2ccc(O)cc12.O=C(O)C(=O)O,17.7
12,CNC(=S)NNC(=O)c1cccn(Cc2cccc(C(F)(F)F)c2)c1=O,22.2
13,CCOC(=O)c1cc(-c2ccccc2)sc1NC(=O)CC,1.19
14,CCc1nc(SCC(=O)N2c3ccccc3CC2C)c2c(C)c(C)sc2n1 (stereo not drawn),-5.78
15,CCCn1c2ccccc2c2nc3ccccc3nc21,13
16,COc1ccc(CCN(C)C(=O)C2CCN(Cc3cccc(OC)c3OC)CC2)cc1OC.O=C(O)C(=O)O,-3.13
17,Br.CCCc1nnc2n1N=C(c1ccc([N+](=O)[O-])cc1)CS2,-38.6
18,Cc1ccc(-c2cc(C(F)(F)F)n3nc(C(=O)Nc4c(C)n(C)n(-c5ccccc5)c4=O)cc3n2)cc1,-14.3
19,CC(C)(CNC(=O)c1cccc(NS(=O)(=O)c2ccc(Br)cc2)c1)N1CCOCC1,-33.7
20,CCCCn1c(=NC(=O)c2cccnc2)c(C#N)cc2c(=O)n3cccc(C)c3nc21,-10.6
21,N#Cc1nc(-c2ccco2)oc1NCc1ccc(F)cc1,-4.84
22,CCOc1ccccc1N1CCN(C(=O)c2ccccc2)CC1,11
23,Cn1c(=O)c2c(nc(SCCN3CCCCC3)n2C)n(C)c1=O,3.49
24,COc1ccccc1/C=C/C(=O)OCC(=O)c1cc(C)n(C)c1C,-0.348

row,Structure (SMILES),"hERG current change (%, negative = inhibition) at 10uM [%]"
1,Cc1ccc(S(=O)(=O)NCCC(=O)N2CCN(Cc3ccccc3)CC2)cc1,11
2,COc1ccc(NC(=O)c2sc3ncn(CC(=O)N4CCN(c5ccccn5)CC4)c(=O)c3c2C)c(OC)c1,19.5
3,Cc1cc(NC(=O)c2nn3cccnc3c2Cl)no1,6.12
4,[N-]=[N+]=NC[C@H](c1ccccc1)N1CCN(Cc2ccccc2)CCC1=O,-0.754
5,CN(CCCNC(=O)c1nn(C)c2c1CS(=O)(=O)c1ccccc1-2)Cc1ccccc1,-46.9
6,CC(C)NC(=O)/C(=C\c1cccc([N+](=O)[O-])c1)NC(=O)c1ccccc1,-18.1
7,CCOC(=O)N1CCN(CCC(=O)Nc2ccc(OC)cc2)CC1,-1.76
8,COc1cc(CN2CCN(Cc3ccc(C)cc3)C(CCO)C2)cc(OC)c1O (stereo not drawn),-51.6
9,COc1ccc(N(C(C)=O)C2C=CS(=O)(=O)C2)c(OC)c1 (stereo not drawn),9.14
10,COc1ccc(CC(C)CC(=O)NCCc2ccc(OC)c(OC)c2)cc1 (stereo not drawn),18.9
11,CN(C)S(=O)(=O)c1ccc(NC(=O)CN2C(=O)NC3(CCCC3)C2=O)cc1,8.41
12,O=C1CCN(CCc2ccccc2)CCN1CCSc1ccc(Br)cc1,-80.1
13,Clc1ccc(-c2nnc3sc(Cc4cccs4)nn23)c(Cl)c1,-55.7
14,Cl.O=C(O)c1ccc(CNCc2ccc(F)cc2)cc1,16.4
15,Cc1ccc2nc(NC(=O)/C=C/c3ccc4c(c3)OCO4)sc2c1,14.8
16,O=C(c1ccc(OC2CCN(CCCc3ccccc3)CC2)cc1)N1CCCC1,-69.8
17,COc1ccc(OCCn2ccnc2C)cc1.O=C(O)C(=O)O,-0.197
18,O=C(C1CCCO1)N1CCN(C(=S)NC2CC2)CC1 (stereo not drawn),23
19,O=C(C[n+]1ccccc1)N/N=C/c1cccs1.[Cl-],12
20,CC(=O)c1ccc(N2C(=NC(=O)C3CCCO3)SC3CS(=O)(=O)CC32)cc1 (stereo not drawn),-39.7
21,C=CCN(c1ccc(Br)cc1C(=O)OC)S(C)(=O)=O,0.801
22,COc1ccc(Nc2nc(N)nc(CN3CCC(C)CC3)n2)cc1,-75.4
23,CC1(C)CN(c2ccc(N3CC(C)(C)C3=O)cc2)C1=O,4.66
24,COc1ccc(CN(C(=O)c2cnccn2)C(C(=O)NC(C)(C)C)c2cc(OC)c(OC)c(OC)c2)cc1 (stereo not drawn),1.58

row,Structure (SMILES),"hERG current change (%, negative = inhibition) at 10uM [%]"
1,CN1CCN(C(=O)c2ccc(OCCOc3ccccc3)cc2)CC1,-9.69
2,O=C(CCCCCCN1C(=O)c2ccccc2C1=O)Nc1nccs1,12.2
3,O=C(NNc1nc(-c2ccccc2)cs1)c1cccs1,10.7
4,COc1ccc(NC(=O)C2CCN(C(=O)c3ccco3)CC2)c(OC)c1,22.3
5,CC1(CCc2ccccc2)NC(=O)N(Cc2nnc(-c3ccccc3Br)o2)C1=O (stereo not drawn),-26
6,O=C(OCC(=O)N1CCCCC1)c1ccc2c(c1)C(=O)N(Cc1ccco1)C2=O,-28
7,O=[N+]([O-])c1ccc(Sc2n[nH]c(-c3ccncc3)n2)nc1,14.4
8,CC(C)N(CCn1c(SCC(=O)Nc2cccnc2Cl)nc2ccccc2c1=O)C(C)C,-69.7
9,O=C(c1ccccc1)N1CCN(c2ccc(NCc3ccc4c(c3)OCO4)cc2)CC1,-12.2
10,COC(CNC(=O)c1cn(C)c2ccc(S(=O)(=O)N(C)C3CCCCC3)cc2c1=O)OC,-21.5
11,CN1CCN(c2nc3ccccc3nc2C(C#N)C(=O)OC2CCCCC2)CC1 (stereo not drawn),-79.5
12,CC(C(=O)Nc1ccc(Br)cc1C(=O)c1ccccc1)N1CCOCC1 (stereo not drawn),-58.6
13,CCOc1cccc(=O)c2c(C)n(C)c(C)c12,-4.1
14,COc1ccc2c3n(nc2c1)CCN=C3c1ccc(C)cc1,-14.3
15,CCOC(=O)C1(CCOC)CCN(CC(C)Cc2ccc3c(c2)OCO3)CC1 (stereo not drawn),-43.1
16,C=CCSc1nsc(NC(=O)Nc2ccc(F)cc2)n1,22.1
17,CCOC(=O)C1(CCc2ccccc2)CCN(C(=O)C2=C(C)OCCO2)CC1,-15.2
18,COc1ccc(/C=C/CN2CCC(n3nccc3NC(=O)C3CCCC3)CC2)cc1,-88.6
19,CCn1c(COc2ccccc2C)nc2ccccc21,4.07
20,O=C(COc1ccc(/C=C\[N+](=O)[O-])cc1)N1CCOCC1,-17.7
21,Cc1ccc(C2=NN(C(=O)CCC(=O)O)C(c3ccc4c(c3)OCO4)C2)cc1 (stereo not drawn),-2.17
